Several values for one entry are separate records, joined by “and”; a condition that tells them apart may be missing. Equal entries are not always repeated. Records with an inconclusive call do not appear. Where a structure was tested more than once in an assay, its records may differ in their call. Activity calls are given as the source filed them. Calls come from the whole dose curve; as a rule, active = well fitted inhibition curve with a large enough effect; inconclusive = small, poorly fitted or top-dose-only effect; inactive = flat fitted curve, though single readings scatter.
Potency is the fitted concentration of half-maximal effect.

The nature of the test: P-glycoprotein substrates identified in KB-8-5-11 adenocarcinoma cell line, qHTS therapeutic library screen (AID 1346987). Note: nearly all actives have a fitted effect of over 65% in size. As to conditions: KB-8-5-11 (P-gp overexpressing) viability, CellTiter-Glo, 72 h; series mostly up to 44.5 µM. The text has this:
The ATP-binding cassette transporters P-glycoprotein (P-gp) is known to limit brain penetration of many chemotherapy drugs. […] As such, we developed a high-throughput screen (HTS) to identify substrates of P-gp from a series of chemical libraries including the National Center for Advancing Translational Sciences Pharmaceutical Collection NPC, 2,816 compounds), testing a total of 10,804 compounds, most of which have known mechanisms of action. We used the CellTiter-Glo viability assay to test library compounds against the parental KB-3-1 human cervical adenocarcinoma cell line and the colchicine-selected sub-line KB-8-5-11 that over-expresses P-gp. KB-8-5-11 cells were also tested in the presence of a P-gp inhibitor (tariquidar) to assess reversability of transporter-mediated resistance. Of the tested compounds, a total of 90 P-gp substrates were identified including 55 newly identified P-gp substrates. Substrates were confirmed using an orthogonal killing assay against HEK-293 cells transfected with P-gp. As exemplars, we confirmed that […] (cyclin-dependent kinase inhibitor); AT9283, (Janus kinase 2/3 inhibitor); ispinesib (kinesin spindle protein inhibitor); gedatolisib (PKI-587, phosphoinositide 3-kinase/mammalian target of rampamycin inhibitor); GSK-690693 (AKT inhibitor); and KW-2478 (heat shock protein 90 inhibitor) were substrates , and direct ATPase stimulation was assessed. ABCG2 was also found to confer high levels of resistance to AT9283, GSK-690693 and gedatolisib, while ispinesib, AT7519 and KW-2478 were weaker substrates.
The HeLa derivative cell line, KB-3-1, and its colchicine-selected, P-gp-overexpressing subline, KB-8-5-11 were maintained in DMEM with 10% FCS and Pen/Strep with glutamine at 37 degree C in 5% CO2. For KB-8-5-11 cells, colchicine was added to the medium at a concentration of 100 ng/mL. HEK-293 cells transfected with empty vector (pcDNA) or vector containing human ABCB1 (MDR-19) or ABCG2 (R-5) have been described previously (Robey, Lin, Qiu, Chan & Bates, 2011) and were maintained in EMEM supplemented with 10% FCS, Pen/Strep and glutamine with 2 mg/ml G418 to select for the expression of the transporter. Cultures were confirmed to be free of mycoplasma infection using the MycoAlert Mycoplasma Detection Kit (Lonza, Walkersville, MD). For the screen, assay medium was identical to culture medium except for KB-8-5-11 where colchicine was excluded from the medium.
All cell lines were plated into 1536-well plates at 500 cells/well in 5 uL media. Compounds were then pinned in dose-response using a 1536-head pin tool (Kalypsis, San Diego, CA) and plates were incubated at 37 degree C in 5% CO2 for an additional 72 h. CellTiter-Glo reagent (Promega) was dispensed into the wells, incubated for 5 min and luminescence was read on a ViewLux instrument (Perkin-Elmer). Cytotoxic compounds were defined as those that yielded a curve class of -1.1, -1.2, -2.1, -2.2, -2.3, or -2.4, a maximum response of >50% and an AC50 of < 10 uM. Cherry-picked hits from screening analysis were tested with both the KB pair of cell lines, and the pcDNA (empty vector control) and MDR-19 (P-gp overexpressing) pair were tested, in the absence and presence of tariquidar.
For the compound `C=CC(=O)Nc1cc2c(Nc3ccc(F)c(Cl)c3)ncnc2cc1OCCCN1CCOCC1`, the Potency is 18.4 µM (active).
In the case of `COc1c(OCCCN2CCOCC2)ccc2c3n(c(=NC(=O)c4cnc(N)nc4)nc12)CCN3`, the Potency is 0.15 µM (active).
The entry for `O=c1[nH]c(=O)n(C2CCCO2)cc1F` (stereo not given) is “inactive”; for `C=C1C(=CC=C2CCCC3(C)[C@@H]([C@H](C)C=CC=CC(O)(CC)CC)CC[C@@H]23)C[C@@H](O)C[C@@H]1O` (stereo not given in full) it is “inactive”; for `CC(NCc1ccc2c(c1)nc(NC(=O)c1ccc(-c3cn[nH]c3)s1)n2CC(C)(C)O)C(C)(C)C` (stereo not given) it is 4.18 µM (active).
With `Cc1ccc(C(=O)Nc2cccc(C(F)(F)F)c2)cc1-c1ccc2nc(NCCN3CCOCC3)ncc2c1`, the Potency was 16.6 µM (active) and 11.6 µM (active).
The figure for `C[C@@H]1COC(Nc2ccc3ncnc(Nc4ccc(OCc5nccs5)c(Cl)c4)c3c2)=N1` is 20.9 µM (active).
Consider `c1nc2nc(Nc3ccc(N4CCOCC4)cc3)nc(NC3CCCCC3)c2[nH]1`, for which the Potency was 5.26 µM (active) and 632 nM (active) and 1.16 µM (active).
As to `COc1cc(Nc2ncc(F)c(Nc3ccc4c(n3)N(COP(=O)(O)O)C(=O)C(C)(C)O4)n2)cc(OC)c1OC`, the Potency is 1.66 µM (active) and 2.31 µM (active) and 13 µM (active).
With `CCOc1cc2ncc(C#N)c(Nc3ccc(F)c(Cl)c3)c2cc1NC(=O)C=CCN(C)C`, the Potency was 10.5 µM (active).
Consider `CC(C)c1nn(-c2c(Cl)cccc2Cl)c2nc(Cc3ccc(OCCO)cc3)[nH]c(=O)c12`, for which the Potency is 118 nM (active) and 103 nM (active).
As to `CCOc1ccccc1OCCNC(C)Cc1ccc(OC)c(S(N)(=O)=O)c1` (stereo not given), the Potency entry was “inactive”.
For `CCC[C@H](NC(=O)C(C#N)=Cc1cccc(Br)n1)c1ccccc1`, the Potency was 18.7 µM (active).
The figure for `COc1ccc2c(c1)CC[C@@H](CN(C)CC(=O)O)[C@H]2c1ccccc1` is 1.66 µM (active) and inactive; for `Cc1coc2c1C(=O)C(=O)c1c-2ccc2c1CCCC2(C)C` it is “inactive and 9.2 µM (active)”; for `COc1cccc2nc(-c3cccs3)nc(NN3C(=O)C=C(C)C3=O)c12` it is 469 nM (active) and 1.64 µM (active).
For `CN(C)Cc1c(C(=O)NCCOc2ccc(C(=O)NO)cc2)oc2ccccc12`, the Potency is 7.43 µM (active) and 4.61 µM (active).
Turning to `CCOC(=O)C1=C(C)NC2=C(C(=O)CC(C)(C)C2)C1c1ccc(-c2ccccc2)cc1` (stereo not given), the Potency result is “inactive and 23.1 µM (active)”.
For `Cc1cc(C(=O)N2CCN(c3cccc(Cl)c3)CC2)n(-c2ccccc2)n1`, the Potency is 372 nM (active) and 1.3 µM (active).
The figure for `COC(=O)Nc1ccc(-c2nc(N3CCOCC3)c3cnn(C4CCN(Cc5cccnc5)CC4)c3n2)cc1` is 148 nM (active) and 920 nM (active); for `CN1CCC(CNc2ccc3ncc(-c4cccc(OC(F)(F)F)c4)n3n2)CC1` it is 13.2 µM (active) and 18.4 µM (active).
`CN(C)CC=CC(=O)Nc1cc2c(Nc3ccc(F)c(Cl)c3)ncnc2cc1O[C@H]1CCOC1`: the Potency was 9.35 µM (active).
`C=CC(=O)Nc1cccc(Oc2nc(Nc3ccc(N4CCN(C)CC4)cc3)ncc2Cl)c1`: the Potency is 3.32 µM (active) and 7.31 µM (active).
Turning to `CCS(=O)(=O)c1cccc(-c2cc(C(=O)NC3CCN(C)CC3)c(C)c3[nH]c4ncc(C)cc4c23)c1`, the Potency result was “inactive”.
In the case of `CNC(=O)CN1CCC(Oc2cc3c(Nc4cccc(Cl)c4F)ncnc3cc2OC)CC1`, the Potency entry is “inactive”.
As to `COc1ccc(-c2cc3c(C)nc(N)nc3n(C3CCC(OCCO)CC3)c2=O)cn1` (stereo not given), the Potency is 41.8 nM (active) and 366 nM (active).
With `CC(C)(C)NC(=O)[C@H]1CN(Cc2cccnc2)CCN1C[C@@H](O)C[C@@H](Cc1ccccc1)C(=O)N[C@H]1c2ccccc2C[C@H]1O`, the Potency is 23.5 µM (active).
`COc1ccc2c(OCc3nnc4ccc(-c5ccccc5)nn34)ccnc2c1`: the Potency result was “inactive”.
The figure for `CC1(C)OC2=C(C(=O)c3ccccc3C2=O)[C@H](NCc2ccccc2)[C@H]1O` is 9.35 µM (active).
The entry for `C1Cc2[nH]nc(-c3nn[nH]n3)c2C1` is “inactive”; for `C=CC(=O)Nc1cc2c(Nc3ccc(F)c(Cl)c3)ncnc2cc1C#CC(C)(C)N1CCN(C)CC1` it is 16.4 µM (active).
The figure for `CC[C@@]1(O)C(=O)OCc2c1cc1n(c2=O)Cc2cc3cc(O)ccc3nc2-1` is 1.16 µM (active) and 1.05 µM (active); for `CCCCCCCCCC(=O)N[C@@H](Cc1c[nH]c2ccccc12)C(=O)N[C@H](CC(N)=O)C(=O)N[C@@H](CC(=O)O)C(=O)N[C@@H]1C(=O)NCC(=O)N[C@@H](CCCN)C(=O)N[C@@H](CC(=O)O)C(=O)N[C@H](C)C(=O)N[C@@H](CC(=O)O)C(=O)NCC(=O)N[C@H](CO)C(=O)N[C@@H]([C@@H](C)CC(=O)O)C(=O)N[C@@H](CC(=O)c2ccccc2N)C(=O)O[C@@H]1C` it is “inactive”.
Take `CC1=C(CO)C(=O)O[C@@H]([C@@H](C)[C@H]2CC[C@H]3[C@@H]4C[C@H]5O[C@]56[C@@H](O)C=CC(=O)[C@]6(C)[C@@H]4CC[C@]23C)C1`: the Potency is 1.18 µM (active).
`CC(C)[C@H](C(=O)Nc1ccc(C(=O)NO)cc1)c1ccccc1`: the Potency was 1.48 µM (active).
For the compound `O=C(Nc1cc(C(F)(F)F)cc(C(F)(F)F)c1)c1cc(Cl)ccc1O`, the Potency is 187 nM (active) and 820 nM (active).
As for `CS(=O)(=O)c1ccc(-c2cnc(N)c(C(=O)Nc3ccccc3)n2)cc1`, the Potency entry is “inactive”.
As for `Nc1cccc(-c2cc3c(Oc4cccc(O)c4)ncnc3[nH]2)c1`, the Potency was 20.9 µM (active).
Consider `COCCOc1ccc2c(c1)ncn2-c1ccc2cccc(N3CCC(N)CC3)c2n1`, for which the Potency was 23.5 µM (active).
Take `Nc1nc(-c2nn(Cc3ccccc3F)c3ncccc23)nc(N)c1N1CCOCC1`: the Potency result is “inactive”.

The record behind these values is PubChem BioAssay (NCATS).
